# Assay results: PubChem BioAssay (NCI)
# This is part of a sample that, as a whole, favours compounds with a hit. Of some 79,000 tested, about 15% had one in any assay. A number with no mark means an inactive call. Activity calls are given as the source filed them. Cut-off read from the data, not from the text of the source: active = growth inhibition above about 70%; inactive = the rest.
# Legend:
# [1] = NCI Yeast Anticancer Drug Screen. Data for the mec2-1 strain (AID 157); conditions: S. cerevisiae mec2-1 strain, active compounds read high
# Method in brief: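 Strain: mec2-1 (DNA repair/cell cycle alteration). Compound exposure, then growth measured; inhibition expressed relative to vehicle.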
# [2] = NCI Yeast Anticancer Drug Screen. Data for the rad14 strain (AID 159);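 note: 0% = growth of vehicle-treated control cultures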; conditions: S. cerevisiae rad14 strain growth inhibition, active compounds read high
# Method in brief: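 Vehicle-treated cultures served as the baseline for growth inhibition of a DNA repair-mutant yeast strain exposed to each compound.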
# [3] = NCI Yeast Anticancer Drug Screen. Data for the sgs1 mgt1 strain (AID 161);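 note: 0% = growth of cultures given vehicle only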; conditions: S. cerevisiae sgs1 mgt1 strain, active compounds read high
# Method in brief: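 Test agents were incubated with a DNA-repair-mutant yeast strain. Growth was then read and compared against vehicle-treated controls.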
# [4] = NCI Yeast Anticancer Drug Screen. Data for the CLN2oe strain (AID 163);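 note: 0% = growth of vehicle-only control cultures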; conditions: S. cerevisiae CLN2oe strain, active compounds read high
# Method in brief: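 Growth of a genetically modified yeast strain is measured after compound exposure and compared with cultures given vehicle alone.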
# [5] = NCI Yeast Anticancer Drug Screen. Data for the cln2 rad14 strain (AID 165);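 note: 0% = growth equal to vehicle treated cultures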; conditions: S. cerevisiae cln2 rad14 strain, active compounds read high
# Method in brief: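 Compounds are applied to the cln2 rad14 yeast strain, and growth is then compared with that of vehicle-treated cultures to give inhibition.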
# [6] = NCI Yeast Anticancer Drug Screen. Data for the bub3 strain (AID 167); conditions: S. cerevisiae bub3 mutant strain, active compounds read high
# Method in brief: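 Inhibition values come from growth of compound-treated mutant yeast normalised to vehicle-treated controls.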
# [7] = NCI Yeast Anticancer Drug Screen. Data for the wt2 strain (AID 169);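 note: 0% = growth of vehicle-treated yeast cultures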; conditions: S. cerevisiae wt2 strain growth inhibition, active compounds read high
# Method in brief: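 This strain belongs to a panel of yeast strains with defined genetic alterations in DNA damage repair or cell cycle control. Compounds are applied, and growth inhibition is measured against vehicle-treated cultures.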
# [8] = NCI Yeast Anticancer Drug Screen. Data for the mlh1 strain (AID 171);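 note: 0% = growth of vehicle-treated control cultures of the same strain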; conditions: S. cerevisiae mlh1 strain growth inhibition, active compounds read high
# Method in brief: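 Growth of the mutant yeast strain after compound exposure, expressed as inhibition relative to vehicle-only controls.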
# [9] = NCI Yeast Anticancer Drug Screen. Data for the sgs1 strain (AID 173);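 note: 0% = growth of vehicle-only control cultures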; conditions: S. cerevisiae sgs1 mutant, active compounds read high
# Method in brief: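 Growth of a yeast strain bearing a defined genetic alteration is measured after compound treatment. Inhibition is expressed relative to vehicle-only controls.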
# [10] = NCI Yeast Anticancer Drug Screen. Data for the mlh1 rad18 strain (AID 175); conditions: S. cerevisiae mlh1 rad18 strain growth inhibition, active compounds read high
# Method in brief: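 Read-out is yeast growth inhibition, calculated against vehicle-only controls. The compound was applied to a strain engineered with DNA damage repair alterations.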
# [11] = NCI Yeast Anticancer Drug Screen. Data for the rad18 strain (AID 177); conditions: S. cerevisiae rad18 mutant growth inhibition, active compounds read high
# Method in brief: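 Growth of the mutant yeast strain after compound exposure, normalised to vehicle-only cultures.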
# [12] = NCI Yeast Anticancer Drug Screen. Data for the rad52 strain (AID 147);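 note: 0% = growth of vehicle-treated control cultures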; conditions: S. cerevisiae rad52 mutant growth inhibition, active compounds read high
# Method in brief: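 Compounds are applied to a genetically defined yeast strain lacking normal DNA damage repair, and inhibition of growth is expressed relative to cultures given vehicle only.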
# [13] = NCI Yeast Anticancer Drug Screen. Data for the wt1 strain (AID 149);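 note: 0% = growth of vehicle-treated wt1 cultures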; conditions: S. cerevisiae wt1 strain (SPY 50644) growth inhibition, active compounds read high
# Method in brief: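 Vehicle-normalised growth inhibition; strain wt1; compound exposure.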
# [14] = NCI Yeast Anticancer Drug Screen. Data for the rad50EPP+ strain (AID 151);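 note: 0% = growth of vehicle-treated control cultures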; conditions: S. cerevisiae rad50 mutant strain, active compounds read high
# Method in brief: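 Compounds were applied to the rad50EPP+ yeast strain, which bears a defined DNA repair alteration, and growth inhibition was determined relative to vehicle-treated cultures.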
# [15] = NCI Yeast Anticancer Drug Screen. Data for the mgt1 strain (AID 153); conditions: S. cerevisiae mgt1 mutant growth inhibition, active compounds read high
# Method in brief: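 Strain: mgt1 yeast, one of a set carrying defined DNA damage repair or cell cycle control alterations. Compound-treated growth compared with vehicle.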
# [16] = NCI Yeast Anticancer Drug Screen. Data for the rad50 strain (AID 155);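 note: 0% = growth of vehicle-only cultures of the same strain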; conditions: S. cerevisiae rad50 strain growth inhibition, active compounds read high
# Method in brief: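 A DNA repair-deficient yeast mutant serves as the test organism; compound-induced growth inhibition is calculated against vehicle-treated cells.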
# [17] = at 5.0 µM (retest, dose inferred, filed as 0.5)
# [18] = at 50.0 µM (retest, dose inferred, filed as 5.0)
structure (smiles),measurement,setting,value
O=c1[nH]c(-c2ccccc2)nc2c1sc1nc3ccccc3n12,growth inhibition,[1]; [17],5%
same,growth inhibition,[1]; at 11.0 µM,-30%
same,growth inhibition,[1]; at 33.0 µM,-19%
same,growth inhibition,[1]; [18],9%
same,growth inhibition,[1]; at 50.0 µM,-15.2%
same,growth inhibition,[1]; at 100.0 µM,-27%
same,growth inhibition,[2]; at 1.2 µM,-24%
same,growth inhibition,[2]; at 3.7 µM,-22%
same,growth inhibition,[2]; at 11.0 µM,-24%
same,growth inhibition,[2]; at 33.0 µM,-14%
same,growth inhibition,[2]; at 100.0 µM,-11%
same,growth inhibition,[3]; [17],7%
same,growth inhibition,[3]; [18],62%
same,growth inhibition,[3]; at 50.0 µM,-30.5%
same,growth inhibition,[4]; at 1.2 µM,-52%
same,growth inhibition,[4]; at 3.7 µM,-72%
same,growth inhibition,[4]; at 11.0 µM,-39%
same,growth inhibition,[4]; at 33.0 µM,-23%
same,growth inhibition,[4]; at 100.0 µM,-20%
same,growth inhibition,[5]; [17],14%
same,growth inhibition,[5]; [18],19%
same,growth inhibition,[5]; at 50.0 µM,5.95%
same,growth inhibition,[6]; at 1.2 µM,-35%
same,growth inhibition,[6]; at 3.7 µM,-45%
same,growth inhibition,[6]; [17],6%
same,growth inhibition,[6]; at 11.0 µM,-43%
same,growth inhibition,[6]; at 33.0 µM,-43%
same,growth inhibition,[6]; [18],7%
same,growth inhibition,[6]; at 50.0 µM,-35.5%
same,growth inhibition,[6]; at 100.0 µM,-33%
same,growth inhibition,[7]; at 1.2 µM,2%
same,growth inhibition,[7]; at 3.7 µM,-6%
same,growth inhibition,[7]; at 11.0 µM,-6%
same,growth inhibition,[7]; at 33.0 µM,19%
same,growth inhibition,[7]; at 100.0 µM,5%
same,growth inhibition,[8]; at 1.2 µM,-24%
same,growth inhibition,[8]; at 3.7 µM,-44%
same,growth inhibition,[8]; at 11.0 µM,-47%
same,growth inhibition,[8]; at 33.0 µM,-28%
same,growth inhibition,[8]; at 100.0 µM,-42%
same,growth inhibition,[9]; at 1.2 µM,-47%
same,growth inhibition,[9]; at 3.7 µM,-43%
same,growth inhibition,[9]; at 11.0 µM,-39%
same,growth inhibition,[9]; at 33.0 µM,-38%
same,growth inhibition,[9]; at 100.0 µM,-42%
same,growth inhibition,[10]; [17],4%
same,growth inhibition,[10]; [18],22%
same,growth inhibition,[10]; at 50.0 µM,-23.4%
same,growth inhibition,[11]; at 1.2 µM,-35%
same,growth inhibition,[11]; at 3.7 µM,-38%
same,growth inhibition,[11]; at 11.0 µM,-39%
same,growth inhibition,[11]; at 33.0 µM,-38%
same,growth inhibition,[11]; at 100.0 µM,-38%
O=[N+]([O-])c1ccc(N/N=C/Cc2ccccc2)c([N+](=O)[O-])c1,growth inhibition,[12]; at 1.2 µM,-3%
same,growth inhibition,[12]; at 3.7 µM,-4%
same,growth inhibition,[12]; at 11.0 µM,-2%
same,growth inhibition,[12]; at 33.0 µM,2%
same,growth inhibition,[12]; at 100.0 µM,2%
same,growth inhibition,[13]; at 1.2 µM,-1%
same,growth inhibition,[13]; at 3.7 µM,-2%
same,growth inhibition,[13]; at 11.0 µM,-3%
same,growth inhibition,[13]; at 33.0 µM,-6%
same,growth inhibition,[13]; at 100.0 µM,-12%
same,growth inhibition,[14]; at 1.2 µM,-2%
same,growth inhibition,[14]; at 3.7 µM,10%
same,growth inhibition,[14]; at 11.0 µM,24%
same,growth inhibition,[14]; at 33.0 µM,46%
same,growth inhibition,[14]; at 100.0 µM,57%
same,growth inhibition,[15]; at 1.2 µM,-2%
same,growth inhibition,[15]; at 3.7 µM,1%
same,growth inhibition,[15]; at 11.0 µM,-1%
same,growth inhibition,[15]; at 33.0 µM,-2%
same,growth inhibition,[15]; at 100.0 µM,13%
same,growth inhibition,[16]; at 1.2 µM,0%
same,growth inhibition,[16]; at 3.7 µM,-2%
same,growth inhibition,[16]; [17],5%
same,growth inhibition,[16]; at 11.0 µM,4%
same,growth inhibition,[16]; at 33.0 µM,8%
same,growth inhibition,[16]; [18],20%
same,growth inhibition,[16]; at 50.0 µM,-3.75%
same,growth inhibition,[16]; at 100.0 µM,-2%
same,growth inhibition,[1]; at 1.2 µM,-4%
same,growth inhibition,[1]; at 3.7 µM,-1%
same,growth inhibition,[1]; [17],1%
same,growth inhibition,[1]; at 11.0 µM,2%
same,growth inhibition,[1]; at 33.0 µM,6%
same,growth inhibition,[1]; [18],12%
same,growth inhibition,[1]; at 50.0 µM,30.8%
same,growth inhibition,[1]; at 100.0 µM,4%
same,growth inhibition,[2]; at 1.2 µM,-5%
same,growth inhibition,[2]; at 3.7 µM,-2%
same,growth inhibition,[2]; at 11.0 µM,2%
same,growth inhibition,[2]; at 33.0 µM,7%
same,growth inhibition,[2]; at 100.0 µM,3%
same,growth inhibition,[3]; [17],3%
same,growth inhibition,[3]; [18],45%
same,growth inhibition,[3]; at 50.0 µM,25%
same,growth inhibition,[4]; at 1.2 µM,-3%
same,growth inhibition,[4]; at 3.7 µM,1%
same,growth inhibition,[4]; at 11.0 µM,4%
same,growth inhibition,[4]; at 33.0 µM,0%
same,growth inhibition,[4]; at 100.0 µM,-1%
same,growth inhibition,[5]; [17],7%
same,growth inhibition,[5]; [18],-3%
same,growth inhibition,[5]; at 50.0 µM,-7.05%
same,growth inhibition,[6]; at 1.2 µM,2%
same,growth inhibition,[6]; at 3.7 µM,2%
same,growth inhibition,[6]; [17],9%
same,growth inhibition,[6]; at 11.0 µM,12%
same,growth inhibition,[6]; at 33.0 µM,27%
same,growth inhibition,[6]; [18],74% (active)
same,growth inhibition,[6]; at 50.0 µM,67.2%
same,growth inhibition,[6]; at 100.0 µM,39%
same,growth inhibition,[7]; at 1.2 µM,4%
same,growth inhibition,[7]; at 3.7 µM,5%
same,growth inhibition,[7]; at 11.0 µM,5%
same,growth inhibition,[7]; at 33.0 µM,6%
same,growth inhibition,[7]; at 100.0 µM,5%
same,growth inhibition,[8]; at 1.2 µM,-4%
same,growth inhibition,[8]; at 3.7 µM,-5%
same,growth inhibition,[8]; at 11.0 µM,0%
same,growth inhibition,[8]; at 33.0 µM,6%
same,growth inhibition,[8]; at 100.0 µM,11%
same,growth inhibition,[10]; [17],1%
same,growth inhibition,[10]; [18],29%
same,growth inhibition,[10]; at 50.0 µM,12.1%
same,growth inhibition,[11]; at 1.2 µM,-2%
same,growth inhibition,[11]; at 3.7 µM,3%
same,growth inhibition,[11]; at 11.0 µM,11%
same,growth inhibition,[11]; at 33.0 µM,17%
same,growth inhibition,[11]; at 100.0 µM,21%
